In all, about 69,000 compounds went through this assay and about 420 (0.61%) showed an effect of 50% or more. For the sample, strong results were picked, then their nearest neighbours and some compounds at random.
These compounds were tested against T1, Histidine--tRNA ligase (Leishmania infantum) (UniProt A4I591) (assay: Leishmania infantum Histidine tRNA synthetase (LdHisRS)). Details: 30 µM.
T1 sequence (whole entry): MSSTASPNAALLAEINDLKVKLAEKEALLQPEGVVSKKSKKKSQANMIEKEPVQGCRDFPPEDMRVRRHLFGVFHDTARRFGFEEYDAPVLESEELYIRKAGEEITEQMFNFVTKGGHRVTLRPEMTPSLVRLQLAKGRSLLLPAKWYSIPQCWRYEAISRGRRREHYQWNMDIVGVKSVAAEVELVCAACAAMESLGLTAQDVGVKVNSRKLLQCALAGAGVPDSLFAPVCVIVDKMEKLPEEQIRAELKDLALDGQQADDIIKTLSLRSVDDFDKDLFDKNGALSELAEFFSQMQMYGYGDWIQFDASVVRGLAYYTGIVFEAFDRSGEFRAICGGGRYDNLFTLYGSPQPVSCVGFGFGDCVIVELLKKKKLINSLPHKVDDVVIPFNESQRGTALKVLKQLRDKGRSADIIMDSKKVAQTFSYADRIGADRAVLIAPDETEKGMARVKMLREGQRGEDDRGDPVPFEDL
Assay type: functional
Design: scale not given: in the data most compounds retested in dose-response had high values

SMILES	Percent Effect [%]
O=C(NCc1ccco1)[C@H]1COC[C@H]2CN(Cc3ccccn3)C[C@H]21	14
Cc1[nH]/c(=N\C(=O)c2csc(NCC(C)C)n2)sc1C	20.9
Cc1nnc(NCC(c2ccco2)N(C)C)c(C#N)c1C (stereo not drawn)	54.8
Cn1cc(NC(=O)c2cccc(C(F)(F)F)c2)c(=O)n(C)c1=O	22.9
COc1ccc(C(C)=O)cc1CN1CCn2cccc2C1C (stereo not drawn)	52.7
CN(C)CCO[C@H]1CN(C(=O)c2cccs2)[C@@H]2COC[C@H]12	10.9
Clc1ccc(C2(CNC3=NCCN3)CCCC2)cc1	35.7
Cn1cccc1C(=O)NC[C@]12COC[C@H]1CN(Cc1nccs1)C2	12.8
Cn1cnc2c1CCN(Cc1csc(-c3ccccc3)n1)C2	15.7
Cn1ccc(C(=O)N2C[C@H]3CCC[C@@]3(COCc3cccnc3)C2)n1	7.96
C1CC(CN2C[C@H]3CC[C@@H]2CN(Cc2noc(C4CCCC4)n2)C3)C1	8.51
Cn1cnc2c1CCN(Cc1nc(COc3ccc(F)cc3)no1)C2	-98.5
CN1CCN(C(=O)c2cc(-c3ccco3)cs2)CC1	30
CN(C)CCN1CCCC12CCN(C(=O)c1cccn1C)CC2	5.88
O=C1[C@@H]2CCN(Cc3ccoc3)C[C@@H]2OCCN1Cc1cccnc1	15.3
CN(CCCc1ccccc1)C(=O)c1ccccc1NCC(=O)O	16.9
Clc1ccc(C2(CNC3=NCCN3)CC2)cc1	18.6
Cn1nc(Cn2ccnc2)c2c1CN(c1ncccn1)C2	3.51
CCC1=N[C@@]2(CC[C@@H]3CN(Cc4ccccc4C)C[C@@H]32)C(=O)N1C	10
CS(=O)(=O)CCOCCNc1ccc(Br)cn1	16.9

SMILES	Percent Effect [%]
O=C(NC[C@]12COC[C@H]1CN(Cc1nccs1)C2)c1ccccc1	17.5
CNC(=O)[C@@]12CCO[C@@H]1CCN(S(=O)(=O)c1ccccc1C)C2	5
CCc1ccc(NC(=O)N2C[C@H]3CC[C@@]4(N=C(C)N(C)C4=O)[C@H]3C2)cc1	24.7
O=C([C@H]1C[C@H]2OCC[C@H]2N(Cc2ccco2)C1)N1CCCO1	22.2
Cc1ccc(S(=O)(=O)Nc2ccc(=O)n(C)c2)cc1	77.5
Cc1ccc(-c2nnc(CN3CCc4nn(C)c(=O)cc4C3)o2)cc1	106
O=C1CCCC2=C1C(c1ccc(F)cc1F)Nc1nonc1N2 (stereo not drawn)	14.6
CCCN(CCC)C(=O)c1cnn(C)c1C	-4
COc1ccc2c(c1)ncn2C[C@]1(O)CCCN2CCCC[C@@H]21	4.2
Cc1csc(CN(C)C(C)C(=O)N2CCc3ccccc3C2)n1 (stereo not drawn)	55.8
Cc1ncsc1CN1C[C@@H]2COC[C@]2(CNC(=O)c2ccccc2)C1	20.5
Cc1cccc(=O)n1CCCNc1nc(N(C)C)nc2c1CCNC2	35.3
c1ccc(Oc2ccc(OC34CCCN(CC3)C4)cc2)cc1 (stereo not drawn)	61.2
CCCn1nc2c(cc1=O)CN(c1ncnc3ccsc13)CC2	83.8
O=C(O)CN1CCC(F)(F)C2(CCN(c3ccccc3)C2)C1 (stereo not drawn)	53.9
CC(C)NC(=O)[C@@H]1CCO[C@@H]2CCN(c3ncccn3)C[C@@H]21	11.1
CCn1nnc2c1C(COCC(=O)N(C)C)CN(Cc1ccoc1)C2 (stereo not drawn)	5.66
N#Cc1cccc(CNCCC(=O)N2CCc3sccc3C2)c1	5.38
O=C(c1ccsc1)N1C[C@@H]2CCN(C(=O)c3cccc(F)c3)[C@@H]2C1	11.7
Cc1noc(C(C)Nc2ccc3oc(=O)[nH]c3c2)n1 (stereo not drawn)	16.4

SMILES	Percent Effect [%]
COc1ccc(-n2c(CCC(=O)O)nc3ccccc32)cc1CO	60
Cc1cncc(C(=O)N2C[C@@H]3CN(S(C)(=O)=O)CCO[C@@H]3C2)c1	15.1
Cc1cccnc1NC(=O)NCc1ccc(N2CCNC(=O)C2)cc1	84.9
c1cncc(-c2ccc3c(c2)CCC32CCN(Cc3nccs3)CC2)c1	48
Cc1cccnc1NC(=O)C1CSc2ncc(C)c(=O)n2C1 (stereo not drawn)	20.5
c1cc(-c2ccc3c(c2)CCC32CCN(c3nncs3)CC2)co1	75.8
Cc1nnc(NCc2ccccc2Cl)c(C#N)c1C	52.3
Cc1nn(C)c(C)c1-c1c(-c2ccccc2)ncn1[C@H](CO)C(=O)O	1.57
O=C(c1ccco1)N1CC[C@@H]2O[C@@H](COCCN3CCCC3)CC[C@@H]21	4.59
Cc1ccccc1CCC1CCCN(C(=O)Cc2cc(=O)[nH]c(N)n2)C1 (stereo not drawn)	18.3
CCS(=O)(=O)c1ccc(N2CCC(N)CC2)cc1	11.6
COCCC(=O)N1C[C@@H]2COC[C@]2(COCc2cccnc2)C1	10.7
Cc1ccc(C(=O)N2C[C@@H]3CCCO[C@@H]3[C@H](N(C)Cc3ccco3)C2)o1	3.23
CNC(=O)N1CCC2(CC1)CC[C@@]1(C(=O)NC)CN(S(C)(=O)=O)C[C@@H]21	9.72
CC(C)CO[C@H]1CN(S(=O)(=O)c2cn(C)cn2)[C@@H]2CCCO[C@H]12	1.01
COc1cc(N2C[C@H](C(=O)NC3CC3)[C@@H]3CCO[C@@H]3C2)ncn1	3.23
CC(C)[C@H](NS(C)(=O)=O)C(=O)NCc1cc(-c2ccccc2)n[nH]1	17.1
Cn1nc2c(cc1=O)CN(Cc1nnc(-c3ccc(F)cc3)o1)CC2	78.7

From ChEMBL document CHEMBL3988442, “University of Dundee, Small-Polar-MMV Screening Library” (2021)
